# Reference: publication PMC5540273 (PLoS ONE, 2017)
# Key:
# Settings in all cases: concentration: 1 μM,replicates: in singlicate; n = 1
# FYN = test system: FYN
# GAK = test system: GAK
# GCN2(Kin.Dom.2,S808G) = test system: T1, GCN2(Kin.Dom.2,S808G)
# T1 construct: gene EIF2AK4
# GRK1 = test system: GRK1
# GRK2 = test system: T2, GRK2
# T2 construct: gene ADRBK1
# GRK3 = test system: T3, GRK3
# T3 construct: gene ADRBK2
# GRK4 = test system: GRK4
# GRK7 = test system: GRK7
# GSK3A = test system: GSK3A
# GSK3B = test system: GSK3B
# HASPIN = test system: T4, HASPIN
# T4 construct: gene GSG2
# HCK = test system: HCK
# HIPK1 = test system: HIPK1
# HIPK2 = test system: HIPK2
# HIPK3 = test system: HIPK3
# HIPK4 = test system: HIPK4
# HPK1 = test system: HPK1
# HUNK = test system: HUNK
# ICK = test system: ICK
# IGF1R = test system: IGF1R
# 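Also: KINOMEscan kinase panel screen.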
Structure (SMILES),%Inh (FYN),%Inh (GAK),"%Inh (GCN2(Kin.Dom.2,S808G))",%Inh (GRK1),%Inh (GRK2),%Inh (GRK3),%Inh (GRK4),%Inh (GRK7),%Inh (GSK3A),%Inh (GSK3B),%Inh (HASPIN),%Inh (HCK),%Inh (HIPK1),%Inh (HIPK2),%Inh (HIPK3),%Inh (HIPK4),%Inh (HPK1),%Inh (HUNK),%Inh (ICK),%Inh (IGF1R)
Nc1nccc(-c2ccc3c(N)n[nH]c3c2)n1 [GSK1034945],32%,15%,0%,100%,0%,40%,52%,0%,0%,19%,90.5%,0%,0%,0%,34%,34%,52%,0%,0%,0%
Cc1ccn2nc(-c3ccc(F)cc3)c(-c3ccncc3)c2c1.Cl [GW457859],0%,0%,0%,0%,0%,40%,0%,59%,9%,0%,32%,10%,0%,0%,0%,0%,12%,52%,0%,0%
CN1CCN(CCNc2nc3cc(Oc4ccc(NC(=O)Nc5cc(C(F)(F)F)ccc5F)cc4)ccc3[nH]2)CC1.Cl.Cl [GW768504],0%,0%,24%,0%,0%,0%,17%,0%,20%,0%,0%,11%,19%,0%,0%,66%,3%,41%,0%,0%
Cn1ccc2ncnc(Oc3ccc(NC(=O)Nc4cc(C(C)(C)C)on4)c(Cl)c3)c21,35%,13%,0%,16%,62%,1%,0%,8%,0%,0%,5%,66%,36%,34%,0%,28%,30%,2%,15%,15%
Cn1ccc2ncnc(Oc3ccc(NC(=O)Nc4cccc(C(F)(F)F)c4)c(F)c3)c21,10%,12%,26%,15%,0%,0%,24%,0%,2%,7%,1%,31%,44%,0%,0%,94.3%,48%,0%,0%,4%
Cl.c1ccc(Oc2ccc(Nc3ccnc4cc(-c5ccc(CN6CCNCC6)o5)ccc34)cc2)nc1 [GW567142],82%,68%,0%,0%,10%,0%,0%,0%,19%,0%,0%,84%,0%,0%,7%,10%,0%,1%,0%,0%
O=C(Nc1ccc(Oc2ccc3nc(NC(=O)C4CC4)cn3n2)c(F)c1)c1cccn(-c2ccccc2)c1=O,15%,0%,20%,0%,0%,0%,21%,0%,25%,0%,0%,71%,40%,0%,0%,20%,11%,6%,0%,0%
Cc1ccc(CC(=O)N2CCc3cc(-c4cn(C)c5ncnc(N)c45)ccc32)cc1 [GSK2634758],41%,34%,42%,0%,0%,24%,0%,0%,9%,0%,5%,0%,6%,0%,13%,5%,63%,1%,0%,18%
Cn1ccc2ncnc(Oc3ccc(NC(=O)Nc4ccnc(C(F)(F)F)c4)c(Cl)c3)c21,0%,0%,10%,0%,0%,29%,100%,0%,11%,0%,9%,0%,35%,0%,0%,0%,0%,8%,0%,2%
NC(=O)Nc1sc(-c2ccc(F)cc2)cc1C(N)=O [GW789449],20%,37%,34%,12%,0%,0%,87%,26%,0%,17%,3%,47%,40%,34%,31%,2%,48%,0%,15%,2%
Cc1n[nH]c2cc(Nc3ccnc(Nc4cccc(CN5CCOCC5)c4)n3)ccc12 [GW682569],75%,74%,39%,5%,31%,24%,64%,0%,0%,15%,20%,25%,0%,0%,26%,3%,24%,0%,0%,0%
CCn1c(-c2nonc2N)nc2cncc(Br)c21 [SB-738004],0%,17%,0%,32%,12%,69%,0%,16%,29%,40%,99.4%,3%,47%,74%,74%,0%,42%,27%,7%,0%
O=C(Nc1cccc(C(F)(F)F)c1)c1cccc(Oc2ccc3nccn3n2)c1,62%,0%,0%,9%,0%,35%,10%,0%,0%,2%,0%,52%,0%,8%,20%,65%,0%,0%,31%,20%
CN1CCN(CCCNc2nccc(-c3c(-c4ccc(F)cc4)nn4cc(C(N)=O)ccc34)n2)CC1 [GW622475],9%,87%,5%,0%,0%,0%,9%,0%,33%,33%,0%,8%,5%,0%,27%,0%,13%,6%,12%,0%
C[C@@H](Oc1cc(-n2cnc3cc(-c4ccncc4)ccc32)sc1C(N)=O)c1ccccc1Cl [GSK479719],29%,59%,69%,100%,0%,62%,62%,0%,13%,24%,75%,9%,0%,0%,15%,24%,72%,0%,4%,14%
Cc1nnc(-c2ccc3occ(-c4ccc(S(C)=O)cc4)c3n2)o1 (stereo not shown),0%,5%,0%,0%,0%,0%,33%,0%,40%,0%,6%,0%,46%,0%,0%,0%,0%,0%,0%,10%
COc1cc2c(Nc3ccc(NC(=O)c4ccccc4)cc3)ncnc2cc1OCCCN1CCOCC1 [GSK301329],49%,0%,4%,10%,0%,0%,12%,0%,0%,11%,0%,0%,15%,0%,3%,79%,15%,0%,2%,15%
CC(C(=O)NC1CCN(c2ccnc(Nc3ccc(F)cc3)n2)C1)c1ccc(Cl)cc1 (stereo not shown) [GSK1379713],14%,0%,0%,0%,0%,0%,12%,0%,0%,0%,30%,0%,0%,6%,0%,0%,49%,0%,0%,0%
COc1cccc(OC)c1C(=O)Nc1cccc(-c2nn3ccccc3c2-c2ccnc(Nc3cccc(F)c3)n2)c1 [GSK361065],22%,6%,0%,0%,0%,0%,0%,17%,24%,0%,0%,30%,31%,0%,0%,84%,2%,15%,0%,7%
CCNCC(Cc1ccccc1)NC(=O)c1cc(Br)c(-c2ccnc3[nH]ccc23)s1.Cl.Cl (stereo not shown) [GSK1383280],0%,51%,43%,89%,61%,83%,0%,91.9%,0%,14%,88%,0%,46%,18%,48%,92.5%,51%,0%,18%,23%
